# Compounds with a hit are over-represented: about 3% of the library has one in this group of screens.
# SENP6 block = SENP6 protease inhibition; inhibition, % at 10 µM; 330,000 compounds, 1.8% hits; Recombinant SENP6 catalytic domain, aminoluciferin luminescence; Q9GZR1;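 active = inhibition above about 50% at the single tested dose, limit read from the data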;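 also: plate controls were DMSO wells with enzyme for no effect and DMSO wells lacking enzyme for full effect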
# SENP7 inh = inhibitors of human SENP7 protease. Q9BQF6. recombinant SENP7, Z-RLRGG-aminoluciferin luminescence, 40 min. inhibition, % at 5 µM. 330,000 compounds, 1.5% hits;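 active = inhibition above about 50% at the single test dose, limit read from the data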;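 also: plate controls were DMSO with enzyme for no effect and no enzyme buffer wells for full effect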
# Target sequence (Q9BQF6 706-1050 limits assumed): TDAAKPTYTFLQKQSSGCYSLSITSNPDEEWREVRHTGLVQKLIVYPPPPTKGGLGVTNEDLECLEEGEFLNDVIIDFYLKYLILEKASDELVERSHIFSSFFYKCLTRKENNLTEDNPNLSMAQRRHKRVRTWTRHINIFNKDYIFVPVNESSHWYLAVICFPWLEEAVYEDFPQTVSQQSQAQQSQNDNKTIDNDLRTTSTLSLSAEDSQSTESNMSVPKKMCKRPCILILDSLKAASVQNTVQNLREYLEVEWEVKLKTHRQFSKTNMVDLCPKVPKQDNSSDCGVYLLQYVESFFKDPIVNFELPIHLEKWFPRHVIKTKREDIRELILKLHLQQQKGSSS
# PPC-1+TRAIL kill = kills PPC-1 cancer cells in the presence of TRAIL; cell killing (% activity), % at 4 µM or 5 µM; PPC-1 cells + TRAIL, ATPLite viability luminescence; 220,000 compounds, 0.41% hits; AID 1443;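 active = cell killing above 50% in the first pass at 4 µM, then a duplicate retest at 5 µM averaging 50% or more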;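 also: plate controls were cells with TRAIL plus DMSO for no effect and medium-only wells lacking cells for full effect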
# SENP8 block-1 = inhibitors of human SENP8 protease; AID 602440; recombinant SENP8, Nedd8 substrate fluorescence; Q96LD8; 360,000 compounds, 0.64% hits; inhibition, % at 20 µM; in the data active = inhibition mostly above about 40%, no sharp cut-off; inactive = mostly below about 27%
# Target sequence (Q96LD8 whole entry, looked up): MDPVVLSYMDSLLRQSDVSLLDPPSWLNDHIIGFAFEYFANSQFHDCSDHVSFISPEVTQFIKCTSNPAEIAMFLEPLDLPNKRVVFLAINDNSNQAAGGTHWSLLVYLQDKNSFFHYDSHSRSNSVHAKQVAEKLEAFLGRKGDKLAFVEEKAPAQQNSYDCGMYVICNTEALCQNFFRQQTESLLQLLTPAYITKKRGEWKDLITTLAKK
# SENP8 block-2 = inhibitors of human SENP8 protease; 330,000 compounds, 1.2% hits; purified SENP8, Z-RLRGG-aminoluciferin cleavage, luminescence; inhibition, % at 10 µM; Q96LD8; in the data active = inhibition above about 50%
# TRAIL sens C8 = sensitizes caspase-8 expressing cells to TRAIL | NB7+C8 cells + TRAIL, ATPlite viability luminescence | 360,000 compounds, 1% hits | inhibition (viability loss, TRAIL sensitization), % at 10 µM;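 active = compounds causing at least 50% loss of cell viability in the single-dose screen, relative to plate controls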
# SENP8 conf = confirmation of human SENP8 protease inhibitors. shares compounds with SENP7 inh. Recombinant SENP8, Z-RLRGG-aminoluciferin luminescence, 60 min. inhibition, % at 12.5 µM. 6,200 compounds, 40% hits;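 active = mean inhibition across replicates above about 50%, limit read from the data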
# SENP6 confirm = human SENP6 inhibition, confirmed; shares compounds with SENP7 inh; recombinant SENP6, Z-RLRGG-aminoluciferin luminescence; inhibition, % at 12.5 µM; 6,200 compounds, 58% hits; AID 488915
# SENP7 conf = confirmation of human SENP7 protease inhibitors; recombinant SENP7, Z-RLRGG-aminoluciferin luminescence, 40 min; inhibition, % at 12.5 µM; shares compounds with SENP7 inh; 6,200 compounds, 69% hits; AID 488917
# Casp3 select = caspase-3 inhibition (SENP selectivity assay). shares compounds with SENP7 inh. AID 488918. inhibition, % at 12.5 µM. purified caspase-3, Z-DEVD-aminoluciferin luminescence, 60 min. 6,200 compounds, 60% hits;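 active = mean inhibition above about 50%, limit read from the data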;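 also: plate controls were enzyme with DMSO for no effect and wells without caspase-3 for full effect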
# Luc interf = counter-screen for SENP inhibitors: luminescence interference | 6,200 compounds, 39% hits | shares compounds with SENP7 inh | Pre-incubated SENP8/Z-RLRGG-aminoluciferin, luciferase luminescence interference | inhibition, % at 12.5 µM;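 active = mean inhibition above about 50% when retested at one dose, limit read from the data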;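 also: plate controls were DMSO wells with completed reaction for no effect and substrate without enzyme for full effect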
# * marks the source's active call; other numbers are inactive results; nt = not tested or not shown.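 The calls were made as follows, unless noted: active = mean inhibition above about 50% in the one-dose retest (limit read from the data); inactive = the rest.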
SMILES,SENP6 block,SENP7 inh,PPC-1+TRAIL kill,SENP8 block-1,SENP8 block-2,TRAIL sens C8,SENP8 conf,SENP6 confirm,SENP7 conf,Casp3 select,Luc interf
Cc1cccn2cc(-c3ccc(Cl)cc3)nc12,94.6*,91.3*,41.6,-289.5,88.5*,35.4,94.8*,95.6*,101.4*,92.0*,54.3*
O=C(N/N=C/c1cc(Br)ccc1O)c1ccncc1,10.6,6.4,31.9,17.8,-2.2,2.6,nt,nt,nt,nt,nt
COc1ccc(-c2csc(NC(=O)c3cccs3)c2C(=O)O)cc1OC,30.6,44.8,15.3,-18.9,60.1*,-13.4,3.9,71.9*,89.8*,74.7*,75.8*
Cc1ccc(C(=O)Nc2ncc(C)s2)s1,60.8*,57.5*,nt,-8.6,44.9,78.1*,54.1*,54.8*,86.5*,80.1*,32.4
Brc1ccc(-c2nnc3sc(CN4CCc5ccccc5C4)cn23)cc1,nt,nt,nt,39.9,nt,14.5,nt,nt,nt,nt,nt
N#Cc1c(-c2ccccc2)nc(SCC(=O)N2c3ccccc3Sc3ccccc32)[nH]c1=O,16.7,8.5,13.4,-33.0,17.2,16.4,nt,nt,nt,nt,nt
CC1(C)CCC(=O)N2CC[C@H]3C[C@H](OC(=O)Nc4ccccc4)C[C@@H]1[C@H]32,68.6*,72.9*,nt,14.9,55.6*,11.6,49.0,52.4*,86.9*,76.8*,69.3*
O=S(=O)(c1ccccc1)c1ccc(NCc2ccco2)cc1,18.5,7.2,13.9,-92.4,6.2,-10.5,nt,nt,nt,nt,nt
O=C(Nc1ccc(C(=O)N2CCCCC2)cc1)c1cccs1,65.5*,59.6*,nt,10.4,47.0,18.5,48.5,47.3,78.2*,82.8*,59.2*
C#CCSc1nnc(-c2ccc(O)cc2)o1,40.0,12.8,25.2,11.9,9.8,2.4,nt,nt,nt,nt,nt
Cc1ccccc1Nc1nc2ccccc2s1,-0.1,72.0*,19.7,10.1,68.2*,21.8,84.4*,83.7*,95.4*,68.9*,70.6*
CCOC(=O)[C@]12CCC=C1N(Cc1ccc3c(c1)OCO3)C(=O)[C@H](CC(=O)NCc1ccccc1)C2,nt,nt,nt,-45.2,nt,7.0,nt,nt,nt,nt,nt
Cn1c(=O)n(C)c2cc(/C=N/N=C3/NC(=O)C(CC(=O)O)S3)ccc21 (stereo not drawn),-9.0,4.5,9.0,-32.2,-4.7,3.6,nt,nt,nt,nt,nt
CCCCCC(=O)N/N=C/c1ccc([N+](=O)[O-])o1,2.7,0.2,nt,27.9,4.0,11.7,nt,nt,nt,nt,nt
Cn1c(=O)c(C(=O)CN2CCCCCC2)c(N)n(Cc2ccccc2)c1=O,24.1,2.1,6.9,-418.4,1.1,-18.8,nt,nt,nt,nt,nt
COc1ccc(N=Cc2ccccc2O)cc1,nt,nt,nt,23.0,nt,-10.2,nt,nt,nt,nt,nt
CCn1ccc(C(=O)Nc2ccc3c(c2)CCC3)n1,43.4,59.4*,nt,10.1,24.8,26.2,44.4,45.0,81.0*,65.3*,56.6*
COc1ccc(C(=O)O/N=C(\C)c2ccccc2)cc1,95.5*,100.5*,6.8,14.9,97.2*,7.6,99.7*,100.6*,103.3*,99.1*,98.4*
O=C(COC(=O)c1ccc(F)cc1)NC1CC1,-12.4,0.3,nt,11.1,-19.5,-4.2,nt,nt,nt,nt,nt
Cc1ccc(NC(=O)c2ccccn2)c(Br)c1,82.3*,73.1*,11.9,9.5,72.3*,21.2,66.0*,82.8*,79.3*,64.2*,34.4
Cc1ccc(C(=O)Nc2nc3ccccc3[nH]2)cc1,93.2*,96.8*,nt,-3.3,93.3*,92.8*,10.5,8.5,-4.0,47.9,10.2
COc1ccc(C(=O)c2coc3ccc(OC(C)=O)cc23)cc1,49.5,34.2,nt,19.4,59.5*,6.1,58.0*,55.0*,66.1*,50.4*,25.1
Cc1cc(-c2ccc3c(c2)COc2c4ccccc4nn2-3)on1,93.1*,49.2,nt,-356.3,86.2*,25.3,-27.8,7.3,37.1,25.5,7.1
Cc1ccc(NC(=O)CCc2nnc3ccc(N4CCC5(CC4)OCCO5)nn23)cc1F,-17.3,19.1,nt,-23.4,-4.6,2.1,nt,nt,nt,nt,nt
COc1cccc(NC(=O)c2ccc(CN3CCOCC3)cc2)c1,50.3*,39.2,0.7,7.5,11.8,24.3,26.6,21.3,57.0*,63.1*,33.6
SMILES,SENP6 block,SENP7 inh,PPC-1+TRAIL kill,SENP8 block-1,SENP8 block-2,TRAIL sens C8,SENP8 conf,SENP6 confirm,SENP7 conf,Casp3 select,Luc interf
Cc1ccc(NC(=O)C2(C)CCN2CCc2ccccc2)cc1 (stereo not drawn),nt,nt,nt,13.3,nt,15.3,nt,nt,nt,nt,nt
O=C(NNS(=O)(=O)c1ccccc1)c1ccc([N+](=O)[O-])cc1,-3.2,67.6*,nt,14.3,-10.2,-24.8,8.4,9.1,11.3,4.4,-2.8
Cc1cc(C)c2[nH]c(O)c(N=NC3=NC(=O)CS3)c2c1,-6.6,-2.3,17.9,38.4,5.7,-5.6,nt,nt,nt,nt,nt
CCCCN1C(=O)C(=O)N(CC(=O)NC2CCCc3ccccc32)C1=O (stereo not drawn),2.8,3.3,24.3,-1.8,-0.1,-5.6,nt,nt,nt,nt,nt
O=C(Nc1ccccc1)c1cc(-c2ccccc2Cl)no1,88.0*,85.3*,19.8,22.0,68.7*,-2.3,80.7*,81.0*,95.4*,69.3*,74.2*
Cc1ccc(/C=N/Nc2ccc(C(=O)O)cc2)o1,91.8*,70.8*,-33.6,-4.1,78.4*,42.8,65.0*,57.9*,91.0*,84.7*,82.1*
CSc1ccccc1C(=O)Nc1ccc2c(c1)CCC2,52.4*,49.0,nt,6.3,42.0,-5.5,46.7,44.2,77.0*,-6.1,54.5*
Cc1sc2nc(-c3cccs3)oc(=O)c2c1C,14.8,50.9*,nt,-34.8,35.2,-0.4,39.2,35.7,60.3*,32.4,50.0
COc1ccc(SCCC(=O)NCc2ccncc2)cc1,-7.1,1.7,3.7,15.9,0.2,-4.3,nt,nt,nt,nt,nt
CC(=O)Nc1ccc2c(c1)OCCO2,10.3,-0.1,13.2,22.1,1.7,-0.8,nt,nt,nt,nt,nt
Cc1cc(/C(N)=N/OC(=O)c2ccccc2Cl)no1,81.2*,88.0*,37.2,22.2,76.9*,61.2*,84.8*,83.6*,97.3*,93.3*,85.5*
COc1ccc(N(C(=O)c2ccco2)C(C(=O)NC2CCCCC2)c2cccs2)cc1OC (stereo not drawn),14.3,3.1,-15.4,19.2,3.6,8.4,nt,nt,nt,nt,nt
O=C(Nc1ccc2ccccc2n1)c1ccccc1Br,79.1*,83.8*,nt,0.1,77.2*,29.1,8.8,80.1*,97.2*,81.5*,16.7

# High-throughput results from PubChem.
